Measurements: PubChem BioAssay (NCATS)
Where “and” joins values, the source holds several entries; their conditions need not be identical. Equal values may be shown once. Inconclusive results are not listed. Where a call stands in place of a potency, no number is given. Calls of active or inactive are those of the source. Unless noted, calls follow the shape of the dose curve; as a rule, active = well fitted curve in the direction sought with a large enough effect; inconclusive = small, poorly fitted or top-dose-only effect, or another doubt; inactive = no such curve, though single readings can be large; an effect the other way counts as inactive or inconclusive.

Tests used:
[1] = qHTS assay for small molecule agonists of retinoid X receptor alpha signaling (AID 588544; calls by dose curve); conditions: HEK293T RXRa-UAS-bla, beta-lactamase reporter, 18 h; 530 nm emission
[2] = biological target: Retinoic acid receptor RXR-alpha (Homo sapiens) (UniProt P19793); test: as above; conditions: HEK293T RXRa-UAS-bla, beta-lactamase reporter, 18 h; series mostly up to 76.7 µM
Chain of Retinoic acid receptor RXR-alpha (Homo sapiens) (P19793 whole entry, looked up): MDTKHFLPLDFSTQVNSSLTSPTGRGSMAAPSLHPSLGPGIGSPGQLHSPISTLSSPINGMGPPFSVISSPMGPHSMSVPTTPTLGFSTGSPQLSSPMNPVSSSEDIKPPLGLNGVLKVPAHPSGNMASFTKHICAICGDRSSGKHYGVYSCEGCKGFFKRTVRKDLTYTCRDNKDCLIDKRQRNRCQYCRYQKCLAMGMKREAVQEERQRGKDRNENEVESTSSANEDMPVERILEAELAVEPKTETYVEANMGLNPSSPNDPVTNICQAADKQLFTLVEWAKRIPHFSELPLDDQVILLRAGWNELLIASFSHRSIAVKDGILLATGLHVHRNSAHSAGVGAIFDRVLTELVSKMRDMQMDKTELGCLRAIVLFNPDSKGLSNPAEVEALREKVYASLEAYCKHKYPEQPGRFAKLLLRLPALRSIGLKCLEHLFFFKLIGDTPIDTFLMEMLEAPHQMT

[3] = qHTS assay for small molecule antagonists of retinoid X receptor alpha signaling (AID 588546); conditions: HEK293T RXRa-UAS-bla, beta-lactamase ratio, antagonist mode; measured here: W530 green channel, cytotoxicity proxy;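 also: cells stimulated with 9-cis-retinoic acid as agonist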
Method in brief: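 Beta-lactamase reporter inhibition, read as CCF4 fluorescence ratio (ex 405, em 460/530 nm) after 2 h at RT. HEK293T UAS-bla cells, 2500/well, were stimulated with 9-cis-RA at 500 or 100 nM final alongside test compound for 18 h at 37 C.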

[4] = biological target: Thyroid hormone receptor beta (Homo sapiens) (UniProt P10828); test: qHTS assay for small molecule antagonists of thyroid hormone receptor beta signaling (AID 588547; active = well fitted inhibition curve with a large enough effect in the signal ratio, with a control signal flat, not every such curve was filed as active; the % refers to the signal ratio;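 also: cells stimulated with 0.4 nM T3 agonist during compound exposure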); conditions: TR-UAS-bla HEK293, beta-lactamase ratio, antagonist mode, 18 h
Chain of Thyroid hormone receptor beta (Homo sapiens) (P10828 whole entry, looked up): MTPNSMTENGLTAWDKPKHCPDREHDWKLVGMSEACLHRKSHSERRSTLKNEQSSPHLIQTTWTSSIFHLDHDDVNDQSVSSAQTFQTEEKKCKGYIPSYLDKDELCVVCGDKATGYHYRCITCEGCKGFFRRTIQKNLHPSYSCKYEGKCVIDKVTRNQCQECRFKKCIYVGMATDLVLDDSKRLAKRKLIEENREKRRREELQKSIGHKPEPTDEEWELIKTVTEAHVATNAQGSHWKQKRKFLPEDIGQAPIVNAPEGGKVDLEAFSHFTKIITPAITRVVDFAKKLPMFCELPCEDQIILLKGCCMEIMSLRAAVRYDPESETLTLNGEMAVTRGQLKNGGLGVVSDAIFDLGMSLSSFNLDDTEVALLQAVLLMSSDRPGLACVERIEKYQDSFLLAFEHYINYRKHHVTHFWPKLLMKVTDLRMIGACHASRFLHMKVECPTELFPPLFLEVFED
Method in brief: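 Inhibition of T3-driven (0.4nM final) beta-lactamase reporter activity was measured over 0.59 nM to 92 uM compound after 18 h at 37 C. The cells were GripTite HEK293 TR-UAS-bla in charcoal/dextran-stripped serum, with CCF4 ratio read-out and IC50 from Hill fits.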

[5] = biological target: Voltage-gated inwardly rectifying potassium channel KCNH2 (Homo sapiens) (UniProt Q12809); test: qHTS Assay for Small Molecule Inhibitors of the Human hERG Channel Activity (AID 588834); conditions: U2OS BacMam hERG, FluxOR thallium flux fluorescence; series mostly up to 46.1 µM;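 also: top concentration of the series differs between compounds; lower thallium flux fluorescence means stronger hERG block; nearly all actives have a fitted effect of over 50% in size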
Chain of Voltage-gated inwardly rectifying potassium channel KCNH2 (Homo sapiens) (Q12809 whole entry, looked up): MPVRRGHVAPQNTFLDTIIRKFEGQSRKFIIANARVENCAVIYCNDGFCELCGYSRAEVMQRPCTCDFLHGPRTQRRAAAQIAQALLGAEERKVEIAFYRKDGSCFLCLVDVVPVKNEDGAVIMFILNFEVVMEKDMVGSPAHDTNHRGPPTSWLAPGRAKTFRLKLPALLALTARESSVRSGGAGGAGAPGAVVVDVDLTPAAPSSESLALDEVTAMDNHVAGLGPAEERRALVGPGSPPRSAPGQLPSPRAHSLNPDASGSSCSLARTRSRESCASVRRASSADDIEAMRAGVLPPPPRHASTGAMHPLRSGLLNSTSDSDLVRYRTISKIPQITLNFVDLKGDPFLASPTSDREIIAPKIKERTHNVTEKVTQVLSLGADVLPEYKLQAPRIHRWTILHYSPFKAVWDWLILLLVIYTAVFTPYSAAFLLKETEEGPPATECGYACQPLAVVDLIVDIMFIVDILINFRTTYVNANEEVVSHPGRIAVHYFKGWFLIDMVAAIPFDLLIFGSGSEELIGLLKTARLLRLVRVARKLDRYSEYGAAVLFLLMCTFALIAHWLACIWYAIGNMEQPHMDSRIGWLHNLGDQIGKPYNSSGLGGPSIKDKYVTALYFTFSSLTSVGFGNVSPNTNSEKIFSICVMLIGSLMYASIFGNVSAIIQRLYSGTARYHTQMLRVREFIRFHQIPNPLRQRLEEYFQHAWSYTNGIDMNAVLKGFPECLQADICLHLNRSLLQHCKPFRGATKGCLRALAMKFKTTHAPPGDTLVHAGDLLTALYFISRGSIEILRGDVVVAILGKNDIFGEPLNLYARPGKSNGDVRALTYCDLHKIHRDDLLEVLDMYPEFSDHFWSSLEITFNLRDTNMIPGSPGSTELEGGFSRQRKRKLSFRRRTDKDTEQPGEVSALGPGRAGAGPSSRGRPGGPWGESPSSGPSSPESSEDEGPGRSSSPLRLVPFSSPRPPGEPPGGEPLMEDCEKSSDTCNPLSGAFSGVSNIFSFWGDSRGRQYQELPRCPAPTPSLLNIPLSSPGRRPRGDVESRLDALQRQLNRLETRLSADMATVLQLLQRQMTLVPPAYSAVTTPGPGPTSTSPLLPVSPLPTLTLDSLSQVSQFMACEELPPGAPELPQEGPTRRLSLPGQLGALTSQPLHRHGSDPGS
Method in brief: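 Concentration-response qHTS measuring drop in thallium-sensitive dye signal. U2OS cells carrying BacMam hERG; compound exposure ~10 min, then stimulation buffer and 2 min read at 1 sec intervals.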

[6] = biological target: Luciferin 4-monooxygenase (Photinus pyralis) (UniProt P08659); test: Biochemical firefly luciferase enzyme assay for NPC (AID 624030);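 also: purified P. pyralis luciferase at 10 nM with luciferin and ATP substrate; nearly all actives have a fitted effect of over 70% in size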; conditions: purified P. pyralis luciferase, luminescence, 5 min; series mostly up to 58.6 µM
Chain of Luciferin 4-monooxygenase (Photinus pyralis) (P08659 whole entry, looked up): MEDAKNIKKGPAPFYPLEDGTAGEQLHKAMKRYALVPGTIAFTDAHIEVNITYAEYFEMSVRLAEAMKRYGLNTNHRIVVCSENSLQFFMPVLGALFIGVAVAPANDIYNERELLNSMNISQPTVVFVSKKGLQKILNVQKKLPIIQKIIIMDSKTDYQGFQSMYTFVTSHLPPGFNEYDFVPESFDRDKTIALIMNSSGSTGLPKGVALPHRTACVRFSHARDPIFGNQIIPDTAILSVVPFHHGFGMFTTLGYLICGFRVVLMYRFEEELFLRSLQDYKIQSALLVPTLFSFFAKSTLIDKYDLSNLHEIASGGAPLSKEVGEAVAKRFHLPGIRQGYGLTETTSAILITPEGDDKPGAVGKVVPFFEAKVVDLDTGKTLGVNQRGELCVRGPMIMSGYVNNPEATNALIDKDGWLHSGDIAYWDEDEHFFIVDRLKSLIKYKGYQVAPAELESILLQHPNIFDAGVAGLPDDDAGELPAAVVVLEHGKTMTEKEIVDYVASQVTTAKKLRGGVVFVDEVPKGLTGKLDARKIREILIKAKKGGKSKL
Method in brief: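 Direct inhibition of firefly luciferase enzyme (10 nM final, 50 mM Tris Acetate) assessed by luminescence within 5 minutes. Percent activity scaled between DMSO and PTC124 positive control, with concentration-effect curves classified by fit quality and response.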

[7] = S16 Schwann cell viability assay (CellTiter-Glo assay) (AID 624031); conditions: S16 rat Schwann cells viability, 24 h; series mostly up to 57.5 µM;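 also: native untransfected S16 rat Schwann cells; cellular ATP luminescence as a viability measure; nearly all actives have a fitted effect of over 70% in size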
Method in brief: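 Concentration-effect curves come from CellTiter-Glo luminescence of S16 rat Schwann cells after 24 h compound exposure. Each reading was normalized to DMSO wells (0%) and wells without cells, and curves were ranked by r2 and response magnitude.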

[8] = S16 Schwann cell PMP22 intronic element firefly luciferase assay (AID 624032); conditions: S16 rat Schwann cells, PMP22 element FLuc, 24 h; series mostly up to 57.5 µM; also: nearly all actives have a fitted effect of over 30% in size
Method in brief: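 Luciferase reporter of PMP22 intronic-element expression in stably transfected S16 rat Schwann cells, read by ONE-Glo luminescence after 24 h compound exposure at 37 C. Activity scaled between DMSO (0%) and positive-control PTC124; concentration-effect curves quality-classified.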

[9] = biological target: Thyroid hormone receptor beta (Homo sapiens) (UniProt P10828); test: qHTS assay for small molecule agonists of thyroid hormone receptor beta signaling (AID 588545; calls by dose curve); conditions: TR-UAS-bla GripTite HEK 293, beta-lactamase ratio, agonist mode, 18 h, percent of T3 response, DMSO as zero; series mostly up to 76.7 µM
Method in brief: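 Stimulation of a TR-driven beta-lactamase reporter was quantified in GripTite HEK 293 cells. Compound series ran for 18 hrs; curves were normalized to T3 and DMSO controls and fitted to yield EC50.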

[10] = S16 Schwann cell PMP22 intronic element beta-lactamase assay (AID 624044; calls by dose curve; also: nearly all actives have a fitted effect of over 15% in size); conditions: S16 rat Schwann cells, PMP22 element beta-lactamase FRET, 24 h; series mostly up to 38.3 µM
Method in brief: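 Rat S16 Schwann cells with beta-Lac driven by a PMP22 intronic element, compound-treated 24 h at 37 °C. LiveBLAzer FRET B/G read: 460 nm normalized to potassium clavulanate vs DMSO; 535 nm FRET as viability; concentration-effect curves classified.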

Structure (SMILES) | max response [1] | outcome [2] | max response [3] | activity change % (negative = inhibition) [4] | Potency [5] | Potency [6] | Potency [7] | Potency [8] | outcome [9] | Potency [10]
CC12CCC(CC1)C(C)(C)O2 | -11.5% | inactive | -6.73% | 18.1% (inactive) | inactive | inactive | inactive | inactive |  | 
CCN(CC)C(=O)Nc1ccc(OCC(O)CNC(C)(C)C)c(C(C)=O)c1 (stereo not given) |  |  |  |  | inactive |  |  |  |  | 
Nc1ccc(S(=O)(=O)Nc2nccs2)cc1 | 11.3% | inactive | -9.52% |  | inactive | inactive | inactive |  |  | 
Cc1cc(CC(=O)O)n(C)c1C(=O)c1ccc(Cl)cc1 |  |  |  |  |  | inactive | inactive | inactive | inactive | 
C[C@]12CC[C@@H]3c4ccc(O)cc4CC[C@H]3[C@@H]1CCC2=O | 5.7% | inactive | 4.88% | 17.6% (inactive) |  |  |  |  | inactive | 
CC(O)COc1ccccc1 (stereo not given) | -14.5% | inactive | -7.54% | -6.45% (inactive) | inactive | inactive | inactive |  | inactive | 
C[C@]12C[C@H](O)[C@H]3[C@@H](CCC4=CC(=O)CC[C@@]43C)[C@@H]1CC[C@@H]2C(=O)CO | 2.39% and 24.9% | inactive | 12.2% | -13.1% (inactive) |  | inactive | inactive |  | inactive | 
O=C1O[C@H]([C@@H](O)CO)C(O)=C1O | -15.9% and -7.94% | inactive | -3.01% | 4.68% (inactive) and -9.73% (inactive) | inactive | inactive | inactive | inactive | inactive | 
CC(CN1c2ccccc2Sc2ccccc21)N(C)C (stereo not given) | 10.3% | inactive |  | -18.5% (inactive) |  | inactive | inactive |  | inactive | inactive
Cc1cccc(Nc2cc(Cl)nc(SCC(=O)O)n2)c1C | -6% | inactive | -6.52% | -2.88% (inactive) | inactive | inactive | inactive |  |  | 
COc1ccccc1O | -7.45% and -9.73% and 7.42% | inactive | -10.5% and -8.87% and -4.21% | 8.27% (inactive) and 8.42% (inactive) and 1.01% (inactive) | inactive | inactive | inactive |  | inactive | 
